Compound activity from PubChem BioAssay.
An excerpt weighted towards active compounds, which were near 9.1% of everything screened.
M1 antagonist: antagonists of rat M1 muscarinic receptor. hit rate 3.4% among 64,000. CHO-M1 cells, Fluo-4 calcium, ACh EC80 antagonist mode; active compounds read low. P08482. B-score at 10 µM;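 active = calcium fluorescence response, raw or row-and-column corrected B-score, differing from the plate sample mean either way at a set confidence level, mostly lower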
Htt clearance: compounds clearing mutant huntingtin protein; HeLa Exon1htt(103Q)mCFP, aggregate imaging; zero = plate's median compound well; hit rate 0.42% among 47,000; AID 853; inhibition, % at 1.5 µM;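 active = inhibition of aggregate fluorescence above about 70%, also judged a hit by eye on the cell image, limit read from the data, passing the limit was not always enough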;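 note: cells exposed to compound for three days before fixation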
D1 mod: allosterically modulates the human D1 dopamine receptor | hit rate 5.9% among 58,000 | HEK293 D1, CRE-luciferase, dopamine EC30 potentiation; actives deviate in either direction | B-score at 10 µM | P21728;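 active = luminescence count or its row- and column-corrected plate score outside the 99.7% band of the plate's sample wells, on either side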
Target sequence (P21728 whole entry, looked up): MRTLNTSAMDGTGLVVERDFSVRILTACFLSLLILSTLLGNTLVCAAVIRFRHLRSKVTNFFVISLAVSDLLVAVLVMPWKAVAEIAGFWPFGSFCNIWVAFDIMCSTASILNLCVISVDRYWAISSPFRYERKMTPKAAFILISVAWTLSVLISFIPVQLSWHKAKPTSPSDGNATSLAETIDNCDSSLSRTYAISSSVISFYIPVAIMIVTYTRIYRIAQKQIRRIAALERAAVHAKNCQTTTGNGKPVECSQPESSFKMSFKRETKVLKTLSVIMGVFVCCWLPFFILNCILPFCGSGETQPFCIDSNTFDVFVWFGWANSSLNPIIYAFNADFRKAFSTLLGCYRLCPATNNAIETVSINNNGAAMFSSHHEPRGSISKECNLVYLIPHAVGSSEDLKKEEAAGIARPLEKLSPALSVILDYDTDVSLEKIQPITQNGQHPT
M1 agonist: M1 muscarinic receptor agonism | CHO-M1 cells, Fluo-4 calcium fluorescence, agonist mode; active compounds read high | B-score at 10 µM | hit rate 3% among 64,000 | AID 626;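 active = fluorescence rise, raw or as B-score row- and column-corrected plate score, outside the 99.7% band of its plate's samples, either direction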
D1 PAM confirm: confirmation of human D1 dopamine receptor allosteric modulators | shares compounds with D1 mod | HEK293 D1 CRE-luciferase, dopamine EC30 potentiation; active compounds read high | luminescence at 10 µM | hit rate 88% among 2,200;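 active = luminescence in either of two replicates above the same-plate mean plus 3 SD of the low-dose dopamine control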
D1 no dopamine: D1 (human) signaling in absence of dopamine | shares compounds with D1 mod | HEK293 D1 CRE-luciferase, luminescence, no dopamine; active compounds read high | luminescence at 10 µM | hit rate 0.8% among 1,900 | AID 646; in the data active = luminescence above about 3900
Isoprot counter: alters isoproterenol CRE-luciferase response in HEK293 cells | shares compounds with D1 mod | HEK293 D1 CRE-luciferase, isoproterenol EC30 counter-screen; active compounds read high | luminescence at 10 µM | hit rate 63% among 2,200 | AID 647;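 active = luminescence in either replicate above plate mean of wells with a partly effective reference agonist dose plus 3 SD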;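 note: isoproterenol raises cAMP through native beta-adrenoceptor Gs so signal bypasses D1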
An asterisk follows results filed as active; / = not tested or not shown.

SMILES | M1 antagonist | Htt clearance | D1 mod | M1 agonist | D1 PAM confirm | D1 no dopamine | Isoprot counter
O=C(NCc1ccc(F)cc1)c1cnc(-c2ccccn2)nc1C(F)(F)F | / | 3.3 | / | / | / | / | /
COc1ccc(-c2nnc3sc(-c4cccs4)nn23)cc1OC | -0.781 | 10.4 | 4.95* | 4.48 | 12160* | / | 3740*
O=C(Nc1ccc(O)c(C(=O)O)c1)c1ccc2c(c1)C(=O)N(CC1CCCO1)C2=O (configuration not stated) | -1.01 | / | -0.0744 | -1.93 | / | / | /
COC(=O)C(O)(CC(=O)Nc1cc(Cl)ccc1Cl)C(F)(F)F (configuration not stated) | / | 10.5 | / | / | / | / | /
COCCCNc1nc2ccccc2nc1NS(=O)(=O)c1cccs1 | 0.842 | 12.8 | 2.78* | 1.45 | 10820* | 1644 | 3056
Cc1ccc(C2C(C#N)=C(N)Oc3n[nH]c(-c4cccs4)c32)s1 (configuration not stated) | -0.488 | -42.7 | 4.59* | -0.128 | 13468* | 1676 | 3792
CCc1nc(N)c(C#N)c(-c2ccc(OC)c(OC)c2)c1C | 0.0845 | -12.0 | 6.72* | -0.00216 | 11376* | 1860 | 5044*
Cc1sc(/N=C/c2ccccc2O)c(C#N)c1C | / | -26.9 | / | / | / | / | /
Cc1ccc(N(Cc2ccco2)C(=O)c2cccc(S(=O)(=O)N(C)C)c2)cc1 | 0.953 | -29.3 | 2.96* | -0.156 | 11896* | 1544 | 3180*
COc1cc(N/C(=N/S(=O)(=O)c2ccccc2)c2ccccc2)ncn1 | -0.607 | 30.7 | 6.45* | 0.522 | 14612* | 1720 | 2724
CCOC(=O)c1cc2c(=O)n3ccccc3nc2n(CCCOC)c1=NC(=O)c1cccnc1 | 0.647 | -0.3 | 3.76* | -0.252 | 9344* | 1684 | 3616
CC1CCCCC1NC(=O)CN1CCC(O)(c2ccc(F)cc2)CC1 (configuration not stated) | 0.0539 | -17.4 | -0.022 | -0.545 | / | / | /
C/C=C/Cn1c(SCc2ccc(C)cc2)nc2c1c(=O)[nH]c(=O)n2C | -0.468 | / | 11.9* | 0.828 | 26548* | 1688 | 6572*
CSc1oc(-c2ccco2)nc1S(=O)(=O)c1ccccc1 | -0.0331 | / | / | 0.0552 | / | / | /
O=C(CN(Cc1ccco1)C(=O)c1ccccc1)Nc1ccc(Cl)c(Cl)c1 | / | -18.2 | / | / | / | / | /
COC(=O)C(Cc1cnc[nH]1)NC(=O)C1CCC(=O)N1 (configuration not stated) | 0.372 | -20.1 | -0.163 | -0.707 | / | / | /
OC[C@H]1O[C@@H](n2cnc3c(Nc4ccccc4)ncnc32)[C@H](O)[C@@H]1O | -0.171 | / | 6.58* | 0.332 | 7048* | / | 6212*
CCN(CC)C(=O)N1c2ccccc2C=Cc2ccccc21 | / | -5.5 | / | / | / | / | /
CCSc1nnc2c(n1)OC1(CCCC1)Nc1ccccc1-2 | 0.0104 | 18.6 | 6.55* | 0.202 | 15136* | 1636 | 3568*
O=C(c1ccc(S(=O)(=O)N2CCOCC2)cc1)N1CCN(c2ccc(F)cc2)CC1 | 0.00714 | 10.2 | 3.33* | -0.147 | 5476 | 1868 | 2776
CSc1nc(NCC(C)C)nc(N2CCOCC2)n1 | 0.0736 | / | 8.76* | -0.00301 | 26752* | 1652 | 4592*
CSc1ncccc1C(=O)OCC(=O)Nc1cc(C(F)(F)F)ccc1N1CCOCC1 | -0.795 | 44.4 | 3.85 | 0.911 | / | / | /
COc1ccc(OC)c(NS(=O)(=O)Cc2ccccc2)c1 | 0.555 | / | / | 0.00413 | / | / | /
COCCNC(=O)c1cc(-c2ccc(OC)c(OC)c2)on1 | 0.269 | -2.6 | 15* | 0.95 | 15388* | 1528 | 3480*
COc1ccc(S(=O)(=O)N(CC(=O)N2CCOCC2)c2cc(Cl)ccc2OC)cc1OC | -0.134 | / | 0.548 | 0.0775 | / | / | /
SMILES | M1 antagonist | Htt clearance | D1 mod | M1 agonist | D1 PAM confirm | D1 no dopamine | Isoprot counter
COc1cc2[nH]c(=O)n(CCCCCC(=O)NCCCN3CCCC3=O)c(=O)c2cc1OC | -0.554 | / | -0.18 | -0.0245 | / | / | /
COc1ccc(CNc2nc(NCc3ccc(OC)cc3)n(S(C)(=O)=O)n2)cc1 | 0.0131 | / | 4.7* | 0.0162 | 9448* | 1620 | 4064*
COc1ccccc1N=c1oc2c(OC)cccc2cc1C(=O)NCc1ccco1 | 0.0724 | 23.0 | -0.409 | 0.207 | / | / | /
CN1C(=O)C2(N=c3ccccc3=N2)c2ccccc21 | 0.00727 | -58.3 | / | 2.36 | / | / | /
CCNc1nc(C)cc(COC)c1C#N | -0.241 | / | 4.75* | -0.0287 | 10012* | / | 2860*
C=CCn1cc(C(=O)NCc2cccnc2)c(=O)c2cc(S(=O)(=O)N(CC)CC)ccc21 | -0.273 | / | 2.82* | -0.638 | 9940* | 1684 | 3644*
CN(C(=O)c1coc(=O)c2ccccc12)c1ccc(F)cc1 | 0.401 | / | 0.441 | -0.128 | / | / | /
Cc1ccc(S(=O)(=O)N(CCC(=O)O)Cc2ccc(Cl)cc2)cc1 | / | -12.2 | / | / | / | / | /
Cc1nc2c(cc(Oc3ccc(S(=O)(=O)N4CCOCC4)cn3)c3ccsc32)s1 | 0.343 | -1.0 | 8.47* | 0.862 | 12244* | 1860 | 3524*
Fc1ccc(-c2cc(C(F)(F)F)nc(-n3cncn3)n2)cc1 | 0.0163 | -16.4 | 3.39* | -1.16 | 8460* | 1488 | 3404
CC(CCc1ccccc1)NC(=O)C1CCCN(c2nnc(-n3cccc3)s2)C1 (configuration not stated) | 0.01 | / | -0.542 | 2.39 | / | / | /
CC(C)Sc1oc(-c2ccco2)nc1S(=O)(=O)c1ccccc1 | -0.113 | / | 6.47* | -0.258 | 19332* | 1752 | 3968*
COc1ccc(-c2ccc(SCC(=O)N3CCCC3)nn2)cc1OC | 0.0685 | 4.5 | 14.3* | 0.267 | 25344* | 1728 | 5500*
CN1CCN(CC#CCC(O)(c2ccccc2)C2CCCC2)CC1 (configuration not stated) | -1.54 | -5.1 | -2.06 | 1.07 | / | / | /
CC1(C)Cc2c(C#N)c(NC3CCCCC3)nc(-c3ccco3)c2CO1 | 0.297 | / | 3.42* | -0.335 | 8368* | 1616 | 2968
CCCCc1nc(NCCN2CCOCC2)c(C#N)c2c1COC(C)(C)C2 | 0.104 | / | 5.8* | -2.56 | 11452* | 1780 | 8292*
CC1(C)C(c2cccs2)=NC(c2ccccc2)N1O (configuration not stated) | 0.783 | / | 3.61* | 0.0635 | 9348* | / | 2900*
COc1ccc(-c2nnc3sc(C4CCCCC4)nn23)cc1OC | 0.234 | -21.1 | 15.4* | 0.382 | 20172* | / | 14084*
CCCN1C2=NS(=O)(=O)CCN2c2ccccc21 | -0.0376 | 0.1 | 8.41* | -0.505 | 20272* | 2056 | 4132*
CC1N=C2c3ccccc3N=C(SCc3cc(=O)n4cc(Cl)ccc4n3)N2C1=O (configuration not stated) | 0.00594 | -2.9 | 4.19* | -0.125 | 10900* | 1568 | 3512*
CSc1nn(CCc2ccncc2)c(=S)s1 | -0.316 | -58.5 | -0.0336 | 1.2 | / | / | /
N#Cc1nc(-c2cccs2)oc1NCc1ccc2c(c1)OCO2 | -0.444 | 25.3 | 16.5* | -0.71 | 19192* | 1548 | 6468*
O=C1c2oc3ccccc3c(=O)c2C(c2ccc(Br)cc2)N1c1ncccn1 (configuration not stated) | 0.186 | / | 0.657 | 0.00659 | / | / | /
CCOC(=O)c1cc2c(=O)n3ccccc3nc2n(CCCOC)c1=NC(=O)C(C)(C)C | -0.63 | / | 4.79* | -1.69 | 7076* | 1412 | 3060
N#Cc1nc(-c2ccco2)oc1NCCc1ccccc1 | -0.902 | 6.3 | 5.51* | -0.0489 | 13580* | 1764 | 3636*
N#Cc1nc(-c2ccccc2F)oc1NCc1ccccc1 | -0.411 | / | 7.87* | 0.616 | 14936* | 1516 | 4992*
COc1cc(-c2nc(S(=O)(=O)c3ccc(Cl)cc3)c(N3CCOCC3)o2)cc(OC)c1OC | -0.505 | / | 2.99 | -0.493 | / | / | /
